# Source: PubChem BioAssay (NCATS)
# Results filed as inconclusive are left out. A call without a number means that no potency is given here. The source made the active and inactive calls. Calls come from the whole dose curve; as a rule, active = well fitted cell-killing curve with a large enough effect; inconclusive = small, poorly fitted or top-dose-only effect, or effect the other way; inactive = no such curve, though single readings can be large or run the other way.
# Experiments:
# [1] = Quantitative High-Throughput drug screen in 47 multiple myeloma cell lines against the NCATS MIPE library collection: XG1_PLB cell viability assay (AID 1919866); note: nearly all actives have a fitted effect of over 35% in size
# How it was run: (§1)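 Myeloma cells (500/well) treated with MIPE 4.0 compounds for 48 h at 37 °C, 5% CO2. Viability read as ATP via CellTiter-Glo luminescence after 5 min at RT; DMSO-only wells = 100%, media-only = 0% viability.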
# [2] = Quantitative High-Throughput drug screen in 47 multiple myeloma cell lines against the NCATS MIPE library collection: RPMI8226_ATCC cell viability assay (AID 1919871); note: nearly all actives have a fitted effect of over 30% in size
# How it was run: as §1
# [3] = Quantitative High-Throughput drug screen in 47 multiple myeloma cell lines against the NCATS MIPE library collection: OPM2_DSMZ cell viability assay (AID 1919872); note: nearly all actives have a fitted effect of over 30% in size
# How it was run: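 Primary qHTS used for cherry-picking: cells at 500/well, library compounds for 48 h (37C, 5% CO2), luminescent ATP assay.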
# [4] = Quantitative High-Throughput drug screen in 47 multiple myeloma cell lines against the NCATS MIPE library collection: KMS28BM_JCRB cell viability assay (AID 1919874); note: nearly all actives have a fitted effect of over 35% in size
# How it was run: as §1
# [5] = Quantitative High-Throughput drug screen in 47 multiple myeloma cell lines against the NCATS MIPE library collection: VP6_DJ cell viability assay (AID 1919867); note: nearly all actives have a fitted effect of over 40% in size
# How it was run: as §1
# [6] = Quantitative High-Throughput drug screen in 47 multiple myeloma cell lines against the NCATS MIPE library collection: PE2_PLB cell viability assay (AID 1919869); note: nearly all actives have a fitted effect of over 35% in size
# How it was run: as §1
# [7] = Quantitative High-Throughput drug screen in 47 multiple myeloma cell lines against the NCATS MIPE library collection: KMS11_JCRBsus cell viability assay (AID 1919873); note: nearly all actives have a fitted effect of over 50% in size
# How it was run: as §1
# [8] = Quantitative High-Throughput drug screen in 47 multiple myeloma cell lines against the NCATS MIPE library collection: UTMC2_PLB cell viability assay (AID 1919868); settings: CellTiter-Glo ATP luminescence, 48 h; viability (% of DMSO control): at 45.8 µM (top of the series); note: nearly all actives have a fitted effect of over 55% in size
# How it was run: as §1
# [9] = Quantitative High-Throughput drug screen in 47 multiple myeloma cell lines against the NCATS MIPE library collection: PCM6_Riken cell viability assay (AID 1919870); note: nearly all actives have a fitted effect of over 30% in size
# How it was run: as §1
# Potency is the fitted concentration of half-maximal effect.
compound,measurement,setting,value
CN(C)C(=O)c1ccc(S(=O)(=O)c2ccc(NC(=O)[C@@](C)(O)C(F)(F)F)c(Cl)c2)cc1,Potency,[1],3.32 µM (active)
same,Potency,[2],inactive
same,Potency,[3],inactive
same,Potency,[4],inactive
N#Cc1ccc(C(c2ccc(C#N)cc2)n2cncn2)cc1,Potency,[5],16.6 µM (active)
same,Potency,[6],inactive
same,Potency,[2],5.9 µM (active)
same,Potency,[3],9.35 µM (active)
same,Potency,[4],5.9 µM (active)
COc1cc2c(cc1OC)CN(CCc1ccc(NC(=O)c3cccc4c(=O)c5cccc(OC)c5[nH]c34)cc1)CC2,Potency,[5],inactive
same,Potency,[6],20.9 µM (active)
same,Potency,[2],inactive
same,Potency,[3],inactive
same,Potency,[7],inactive
same,Potency,[4],inactive
O=c1[nH]c(-c2ccc(C(F)(F)F)cc2)nc2c1CSCC2,Potency,[1],inactive
same,Potency,[3],inactive
same,Potency,[7],inactive
same,Potency,[4],inactive
Cc1cccc(-c2[nH]c(C(C)(C)C)nc2-c2ccc3nccnc3c2)n1,Potency,[5],2.96 µM (active)
same,Potency,[8],2.64 µM (active)
same,Potency,[6],2.09 µM (active)
same,Potency,[9],7.43 µM (active)
same,Potency,[3],inactive
Cc1ccc(N(CC2=NCCN2)c2cccc(O)c2)cc1,Potency,[5],inactive
same,Potency,[9],inactive
same,Potency,[7],18.7 µM (active)
Cc1cccc(-c2nn(C(=S)Nc3ccccc3)cc2-c2ccnc3ccccc23)n1,Potency,[5],9.35 µM (active)
same,Potency,[6],7.43 µM (active)
same,Potency,[2],inactive
same,Potency,[3],inactive
same,Potency,[4],inactive
C[C@H](NC(=O)Cc1cc(F)cc(F)c1)C(=O)N[C@@H]1C(=O)N(C)c2ccccc2-c2ccccc21,Potency,[5],inactive
same,Potency,[6],5.9 µM (active)
same,Potency,[9],5.26 µM (active)
same,Potency,[7],inactive
O=C(Nc1cccnc1)N1CCC(Cc2cccc(Oc3ccc(C(F)(F)F)cn3)c2)CC1,Potency,[5],10.5 µM (active)
same,Potency,[8],14.8 µM (active)
same,Potency,[6],16.6 µM (active)
same,Potency,[9],14.8 µM (active)
same,Potency,[3],inactive
same,Potency,[4],8.33 µM (active)
Cc1ccnc(NS(=O)(=O)c2ccc(NC(=O)Nc3ccc(S(=O)(=O)Nc4nccc(C)n4)cc3)cc2)n1,Potency,[5],2.64 µM (active)
same,Potency,[9],4.69 µM (active)
COc1ccc2nc(S(=O)Cc3ncc(C)c(OC)c3C)[nH]c2c1 (stereo not drawn),Potency,[5],16.6 µM (active)
same,viability (% of DMSO control),[8],120% (active)
same,Potency,[6],inactive
same,Potency,[9],20.9 µM (active)
same,Potency,[2],inactive
same,Potency,[7],inactive
c1ccc(-c2nn3c(c2-c2ccnc4cc(OCCN5CCOCC5)ccc24)CCC3)nc1,Potency,[5],1.87 µM (active)
same,Potency,[6],10.5 µM (active)
same,Potency,[9],1.48 µM (active)
same,Potency,[2],20.9 µM (active)
same,Potency,[4],inactive
OC[C@H](Cc1ccccc1)Nc1nc(Oc2ccc3c(c2)CCC3)nc2c1ncn2Cc1ccc(-c2ccccc2)cc1,Potency,[5],inactive
same,Potency,[9],inactive
same,Potency,[2],inactive
same,Potency,[3],inactive
same,Potency,[4],inactive
O=c1ncn2nc(Sc3ccc(F)cc3F)ccc2c1-c1c(Cl)cccc1Cl,Potency,[5],9.35 µM (active)
same,Potency,[6],3.72 µM (active)
same,Potency,[9],13.2 µM (active)
same,Potency,[2],inactive
same,Potency,[4],inactive
CCN(CC)CCCC(C)Nc1nc(C)cc(Nc2ccc3nc(C)cc(N)c3c2)n1 (stereo not drawn),Potency,[5],3.72 µM (active)
same,Potency,[6],10.5 µM (active)
same,Potency,[2],inactive
same,Potency,[3],inactive
same,Potency,[7],inactive
same,Potency,[4],inactive
COc1ccc(-c2ccc3c(N4CCOC[C@H]4C)nc(N4CCOC[C@H]4C)nc3n2)cc1CO,Potency,[5],0.0066 µM (active)
same,Potency,[8],0.001 µM (active)
same,Potency,[6],0.0148 µM (active)
same,Potency,[9],0.0166 µM (active)
same,Potency,[3],0.0209 µM (active)
same,Potency,[4],0.0083 µM (active)
CCOc1ccc(Cc2cc([C@@H]3O[C@H](CO)[C@@H](O)[C@H](O)[C@@H]3O)ccc2Cl)cc1,Potency,[5],16.6 µM (active)
same,Potency,[6],inactive
same,Potency,[2],inactive
same,Potency,[3],inactive
same,Potency,[7],inactive
same,Potency,[4],inactive
NNCCc1ccccc1,Potency,[6],inactive
same,Potency,[9],inactive
same,Potency,[2],inactive
same,Potency,[7],inactive
CCCCCCCc1ccc(CCc2cccc(O)c2C(=O)O)cc1,Potency,[8],29.6 µM (active)
same,Potency,[6],20.9 µM (active)
same,Potency,[2],16.6 µM (active)
same,Potency,[3],inactive
same,Potency,[7],inactive
same,Potency,[4],inactive
C#Cc1cccc(Nc2ncnc3cc(OCCOC)c(OCCOC)cc23)c1,Potency,[8],4.18 µM (active)
same,Potency,[3],inactive
same,Potency,[4],0.833 µM (active)
Cc1cc(SCc2sc(-c3ccc(C(F)(F)F)cc3)nc2C)ccc1OCC(=O)O,Potency,[9],inactive
same,Potency,[2],14.8 µM (active)
same,Potency,[3],inactive
COc1ccc(-c2c(-c3ccc(O)cc3O)n[nH]c2C)cc1,Potency,[5],34 µM (active)
same,Potency,[2],inactive
same,Potency,[3],inactive
same,Potency,[7],48.1 µM (active)
CCOC(=O)N1CCC(=C2c3ccc(Cl)cc3CCc3cccnc32)CC1,Potency,[8],inactive
same,Potency,[9],inactive
same,Potency,[7],20.9 µM (active)
same,Potency,[4],23.5 µM (active)
COc1ccccc1-c1cccc(-c2c(O)c3cc(C#N)c(Cl)cc3[nH]c2=O)c1,Potency,[5],21.5 µM (active)
same,Potency,[2],inactive
same,Potency,[3],inactive
CC(C)(N)C(=O)N[C@H](COCc1ccccc1)C(=O)N1CCC2(CC1)CN(S(C)(=O)=O)c1ccccc12,Potency,[3],inactive
COc1ccc(C2=N[C@H](c3ccc(Cl)cc3)[C@H](c3ccc(Cl)cc3)N2C(=O)N2CCNC(=O)C2)c(OC(C)C)c1,Potency,[2],20.9 µM (active)
same,Potency,[3],inactive
same,Potency,[7],16.6 µM (active)
same,Potency,[4],16.6 µM (active)
Cc1cnc(NC(=O)C2=C(O)c3ccccc3S(=O)(=O)N2C)s1,Potency,[2],inactive
same,Potency,[3],inactive
same,Potency,[7],inactive
same,Potency,[4],inactive
CCc1ccc(CCOc2ccc(CC3SC(=O)NC3=O)cc2)nc1 (stereo not drawn),Potency,[6],inactive
same,Potency,[9],18.7 µM (active)
same,Potency,[3],inactive
same,Potency,[7],inactive
same,Potency,[4],inactive
Cc1[nH]c(=O)c(C#N)cc1-c1ccncc1,Potency,[6],11.8 µM (active)
same,Potency,[9],7.43 µM (active)
same,Potency,[2],inactive
same,Potency,[3],inactive
same,Potency,[7],inactive
same,Potency,[4],11.8 µM (active)
C[C@]1(c2nc3c(C(N)=O)cccc3[nH]2)CCCN1,Potency,[3],inactive
Cc1cc2c(F)c(Oc3ncnn4cc(OC[C@@H](C)O)c(C)c34)ccc2[nH]1,Potency,[3],23.5 µM (active)
Cn1cc(-c2ccc3nnc(C(F)(F)c4ccc5ncccc5c4)n3n2)cn1,Potency,[8],inactive
same,Potency,[6],inactive
same,Potency,[9],inactive
same,Potency,[3],inactive
same,Potency,[7],inactive
same,Potency,[4],inactive
NC(=O)c1ccc(-c2nc(-c3ccc4c(c3)OCO4)c(-c3ccccn3)[nH]2)cc1,Potency,[7],inactive
same,Potency,[4],inactive
CCCn1c(=O)c2[nH]c(C34CC5CC3C[C@@H](C5)C4)nc2n(CCC)c1=O,Potency,[8],inactive
same,Potency,[6],inactive
same,Potency,[2],8.33 µM (active)
same,Potency,[3],inactive
same,Potency,[7],inactive
same,Potency,[4],inactive
Cc1ccc(NC(=O)c2cccc(C(C)(C)C#N)c2)cc1Nc1ccc2ncn(C)c(=O)c2c1,Potency,[6],5.9 µM (active)
same,Potency,[9],inactive
same,Potency,[3],16.6 µM (active)
same,Potency,[7],11.8 µM (active)
COc1cc(F)c(F)c(Nc2ccc(I)cc2F)c1NS(=O)(=O)C1(C[C@H](O)CO)CC1,Potency,[9],14.8 µM (active)
same,Potency,[2],10.5 µM (active)
same,Potency,[3],inactive
same,Potency,[7],16.6 µM (active)
same,Potency,[4],20.9 µM (active)
Oc1cccc(-c2nc(N3CCOCC3)c3oc4ncccc4c3n2)c1,Potency,[8],0.0382 µM (active)
same,Potency,[6],0.0855 µM (active)
same,Potency,[9],0.54 µM (active)
same,Potency,[3],0.136 µM (active)
Nc1ccc(S(=O)(=O)Nc2ccnn2-c2ccccc2)cc1,Potency,[6],inactive
same,Potency,[9],inactive
same,Potency,[2],inactive
same,Potency,[3],inactive
same,Potency,[4],inactive
COc1cc(Oc2ccnc3cc(OC)c(OC)cc23)ccc1NC(=O)NC(C)c1nccs1 (stereo not drawn),Potency,[8],inactive
same,Potency,[6],23.5 µM (active)
same,Potency,[9],13.2 µM (active)
same,Potency,[2],16.6 µM (active)
same,Potency,[7],18.7 µM (active)
same,Potency,[4],9.35 µM (active)
CC[C@@H](C)[C@H](NC(=O)[C@H](CC1CCCCC1)NC(=O)c1ccno1)C(=O)N1CCC2(CCc3ccccc32)CC1,Potency,[6],inactive
same,Potency,[3],11.8 µM (active)
same,Potency,[4],inactive
CC(C[N+](C)(C)C)OC(N)=O (stereo not drawn),Potency,[6],inactive
same,Potency,[9],inactive
same,Potency,[2],inactive
same,Potency,[4],inactive
N#CC[C@H](C1CCCC1)n1cc(-c2ncnc3[nH]ccc23)cn1,Potency,[8],9.35 µM (active)
same,Potency,[2],inactive
same,Potency,[3],inactive
same,Potency,[7],20.9 µM (active)
same,Potency,[4],20.9 µM (active)
COCCNCCCn1c(C(=O)CF)c(-c2ccc(C)cc2)c2c(N)ncnc21,Potency,[6],14.8 µM (active)
same,Potency,[9],10.5 µM (active)
same,Potency,[3],inactive
C1COC(NC(C2CC2)C2CC2)=N1,Potency,[3],inactive
same,Potency,[7],inactive
same,Potency,[4],inactive
CC(C)(C)OC(=O)CN(Cc1ccc(Cl)cc1)Cc1ccc([N+](=O)[O-])s1,Potency,[9],inactive
CNCc1ccc(-c2[nH]c3cc(F)cc4c3c2CCNC4=O)cc1,Potency,[6],inactive
same,Potency,[2],inactive
same,Potency,[3],inactive
CN(C)c1ccc(C2Nc3ccc4ccccc4c3C3=C2C(=O)CC(C)(C)C3)cc1Br (stereo not drawn),Potency,[6],5.26 µM (active)
same,Potency,[9],inactive
same,Potency,[3],inactive
same,Potency,[4],inactive
CCOc1cc(C=C2C(=O)N(c3ccccc3)N=C2C)cc(Cl)c1OCC(=O)OC,Potency,[9],16.6 µM (active)
same,Potency,[2],inactive
same,Potency,[3],inactive
same,Potency,[7],inactive
same,Potency,[4],inactive
CCOc1cc(C(=O)Nc2ccc(Cl)c(-c3nc4ccccc4[nH]3)c2)cc(OCC)c1OCC,Potency,[8],inactive
same,Potency,[6],8.33 µM (active)
same,Potency,[2],18.7 µM (active)
same,Potency,[4],inactive
CC[C@H](Nc1ncnc2nc[nH]c12)c1nc2cccc(F)c2c(=O)n1-c1ccccc1,Potency,[8],5.9 µM (active)
same,Potency,[7],18.7 µM (active)
NCCc1ccc(O)c(O)c1,Potency,[5],23.5 µM (active)
same,Potency,[2],18.7 µM (active)
same,Potency,[3],13.2 µM (active)
same,Potency,[7],9.35 µM (active)
same,Potency,[4],inactive
O=C(c1cc(Cc2n[nH]c(=O)c3ccccc23)ccc1F)N1CCN(C(=O)C2CC2)CC1,Potency,[8],10.5 µM (active)
same,Potency,[6],18.7 µM (active)
same,Potency,[9],11.8 µM (active)
same,Potency,[2],inactive
same,Potency,[3],inactive
same,Potency,[4],inactive
